Records with an inconclusive call do not appear. Activity calls are given as the source filed them. The call rests on the fitted dose curve; in most records, active means well fitted curve in the direction sought with a large enough effect; inconclusive means small, poorly fitted or top-dose-only effect, or another doubt; inactive means no such curve, though single readings can be large; an effect the other way counts as inactive or inconclusive.
Assays:
[1] = qHTS of pediatric cancer cell lines to identify multiple opportunities for drug repurposing: Primary screen for NB1643 cells (AID 1347099); further: nearly all actives have a fitted effect of over 50% in size; further: potency means the concentration at half of the fitted maximal effect
In short: (§1)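 Cells seeded at 500-1,000 cells/well in growth media, rested 5 hours at 37 degrees C, 5% CO2, then dosed; MIPE compounds at 11-point (from 0.78 nM) and NPC at 8-point (from 0.59 nM) final concentrations. Viability by CellTiter-Glo luminescence after 48 hours.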

[2] = qHTS of pediatric cancer cell lines to identify multiple opportunities for drug repurposing: Primary screen for LAN-5 cells (AID 1347100); further: potency means the concentration at half of the fitted maximal effect
In short: (§2)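 Cells (500-1,000/well) in growth media were settled 5 h at 37 degrees C, then given compounds for 48 h. Viability was read as CellTiter-Glo luminescence. Primary runs used MIPE at 11 points (0.78 nM-46 µM) and NPC at 8 points (0.59 nM-46 µM); follow-ups used 11 points.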

[3] = qHTS of pediatric cancer cell lines to identify multiple opportunities for drug repurposing: Primary screen for OHS-50 cells (AID 1347103); further: nearly all actives have a fitted effect of over 40% in size; further: potency means the concentration at half of the fitted maximal effect
In short: (§3)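 Cells (500-1,000/well) rested 5 h, then received compounds for 48 h; metabolically active cells were measured by CellTiter-Glo luminescence. Final concentrations spanned up to 46 µM (MIPE, 11-point) or 0.59 nM-46 µM (NPC, 8-point) in primary screens, 11-point in follow-ups.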

[4] = qHTS of pediatric cancer cell lines to identify multiple opportunities for drug repurposing: Primary screen for control Hh wild type fibroblast cells (AID 1347106);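 further: series mostly up to about 46 µM; a drop in luminescence marks cytotoxicity and a rise apparent proliferation; nearly all actives have a fitted effect of over 55% in size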
In short: as §2

[5] = qHTS of pediatric cancer cell lines to identify multiple opportunities for drug repurposing: Primary screen for Rh30 cells (AID 1347107); further: nearly all actives have a fitted effect of over 75% in size; further: potency means the concentration at half of the fitted maximal effect
In short: as §2

[6] = qHTS of pediatric cancer cell lines to identify multiple opportunities for drug repurposing: Primary screen for Rh41 cells (AID 1347108); further: nearly all actives have a fitted effect of over 70% in size; further: potency means the concentration at half of the fitted maximal effect
In short: as §1

[7] = qHTS of pediatric cancer cell lines to identify multiple opportunities for drug repurposing: Primary screen for Rh18 cells (AID 1347102); further: nearly all actives have a fitted effect of over 65% in size; further: potency means the concentration at half of the fitted maximal effect
In short: as §2

[8] = qHTS of pediatric cancer cell lines to identify multiple opportunities for drug repurposing: Primary screen for MG 63 (6-TG R) cells (AID 1347105); further: nearly all actives have a fitted effect of over 50% in size; further: potency means the concentration at half of the fitted maximal effect
In short: as §1

[9] = qHTS of pediatric cancer cell lines to identify multiple opportunities for drug repurposing: Primary screen for BT-12 cells (AID 1347101); further: nearly all actives have a fitted effect of over 25% in size; further: potency means the concentration at half of the fitted maximal effect
In short: as §3

[10] = qHTS of pediatric cancer cell lines to identify multiple opportunities for drug repurposing: Primary screen for RD cells (AID 1347104); further: nearly all actives have a fitted effect of over 55% in size; further: potency means the concentration at half of the fitted maximal effect
In short: as §1

Measured: Potency

CCC(=C(CC)c1ccc(O)cc1)c1ccc(O)cc1
inactive: [4] | [5] | [6]
active: [1] 9.35 µM | [2] 16.6 µM | [3] 30.6 µM

Nc1nc(Cl)nc2c1ncn2[C@@H]1O[C@H](CO)[C@@H](O)[C@H]1F
inactive: [7] | [4] | [5]
active: [1] 3.72 µM | [2] 0.0372 µM | [8] 1.18 µM

CNc1nc(Nc2ccc(C(=O)N3CCOCC3)cc2OC)ncc1Cl
active: [1] 4.69 µM
inactive: [9] | [7] | [10] | [4] | [6]

CCNC(=O)Nc1ccc(Oc2ncnc(N)c2C=NOC)cc1Cl
not listed: [2] | [8]
inactive: all other assays above

CC(=O)O[C@]1(C(C)=O)CC[C@H]2[C@@H]3C=C(Cl)C4=CC(=O)[C@@H]5C[C@H]5[C@]4(C)[C@@H]3CC[C@@]21C
inactive: [7]
active: [1] 14.8 µM | [9] 3.43 µM | [3] 3.43 µM | [10] 18.7 µM

CNC(=O)c1ccc2c(C(=Nc3cccc(CN(C)C)c3)c3ccccc3)c(O)[nH]c2c1
inactive: [9] | [8] | [4] | [5]
active: [1] 16.6 µM | [3] 13.7 µM

O=C(C=Cc1ccc(O)cc1)c1ccc(O)cc1O
active: [1] 13.2 µM | [2] 20.9 µM
inactive: [7] | [4]

CCCCOCCOc1nc(-c2ccc(C(=O)O)c(F)c2)sc1C
active: [3] 0.485 µM
inactive: [1] | [2] | [10] | [4]

CNC(=O)[C@H](CC1=CN=C2C=CCC=C12)NC(=O)[C@@H](CC(=O)NO)CC(C)C
active: [1] 0.0662 µM | [9] 0.344 µM | [3] 1.37 µM | [10] 1.18 µM | [8] 9.35 µM
inactive: [7] | [4] | [5]

Cc1cc(NC(=O)Nc2ccc(N(C)C)cc2)c2cc(F)cc(F)c2n1
not listed: [3] | [8] | [9]
inactive: all other assays above

Cn1cnc(-c2cc3nccc(Oc4ccc(NC(=S)NC(=O)Cc5ccccc5)cc4F)c3s2)c1
active: [1] 16.6 µM | [2] 16.6 µM | [3] 34.3 µM
inactive: [4]

OC(c1cc(C(F)(F)F)nc2c(C(F)(F)F)cccc12)C1CCCCN1 (stereo not drawn)
active: [2] 33.2 µM
inactive: [1] | [8] | [4] | [5] | [6]

COc1ccc(-c2oc3c(CC=C(C)C)c(O)cc(O)c3c(=O)c2O)cc1
active: [1] 14.8 µM | [10] 37.2 µM | [6] 18.7 µM
inactive: [9] | [4]

CC(C)C[C@H](NC(=O)c1cc2ccccc2s1)C(=O)N1CCN(C(=O)[C@H](CO)NS(=O)(=O)c2ccc(Cl)cc2Cl)CC1
inactive: [4]
active: [1] 23.5 µM | [9] 0.001 µM | [3] 21.7 µM | [10] 29.6 µM

Cc1cc2c(cc1C1(c3ccc(C(=O)O)cn3)CC1)C(C)(C)CCC2(C)C
inactive: [1] | [2] | [7] | [8] | [4] | [6]

CCC(=O)NCC[C@@H]1CCc2ccc3c(c21)CCO3
inactive: [1] | [2] | [7] | [8] | [4] | [5]

CN1CCC(COc2cnc(-c3cccc(Cn4nc(-c5cccc(C#N)c5)ccc4=O)c3)nc2)CC1
inactive: [1] | [9] | [7] | [5]
active: [10] 4.69 µM | [8] 0.743 µM | [6] 3.72 µM

CN1CCN(c2ncc(-c3cc(Cl)cc(Cl)c3Cl)c(N)n2)CC1
active: [1] 16.6 µM | [9] 4.32 µM | [3] 3.85 µM
not listed: [2] | [10]
inactive: all other assays above

Cc1cc(-c2ncc(CC(=O)Nc3ccc(-c4cnccn4)cn3)cc2C)ccn1
active: [1] 16.6 µM | [9] 6.85 µM | [3] 5.44 µM
inactive: [7] | [8] | [6]

C[C@@H]1[C@H](O)[C@@H](C)C=CC=CC=CC=CC=CC=CC=C[C@H](O[C@@H]2O[C@H](C)[C@H](O)[C@H](N)[C@@H]2O)C[C@@H]2O[C@](O)(C[C@@H](O)C[C@@H](O)[C@H](O)CC[C@@H](O)C[C@@H](O)CC(=O)O[C@H]1C)C[C@H](O)[C@@H]2C(=O)O
inactive: [9] | [7] | [3] | [4]
active: [1] 0.166 µM | [10] 0.743 µM | [5] 418 nM

CNC1CCC(N(Cc2cccc(-c3ccncc3)c2)C(=O)c2sc3ccccc3c2Cl)CC1 (stereo not drawn)
active: [1] 20.9 µM | [9] 30.6 µM | [7] 23.5 µM | [3] 19.3 µM | [10] 18.7 µM | [8] 29.6 µM
inactive: [4]

Source: PubChem BioAssay (NCATS)
